ULK1 primary: inhibitors of human ULK1 kinase. hit rate 1.9% among 30,000. O75385. AlphaScreen Atg13 phosphorylation by ULK1, luminescence. inhibition, % at 5.96 µM; in the data active means inhibition above about 43%
ASK1 inh: human ASK1 kinase inhibition, primary screen; Q99683; AlphaScreen MKK6 phosphorylation by ASK1, luminescence; inhibition, % at 7.44 µM; hit rate 0.99% among 22,000; in the data active means inhibition above about 35%
Hits are given with their value. Hits are enriched below; roughly 2.5% of the tested compounds scored in any of these assays.

Screening Cc1cccc(OCc2nc3ccc(-c4ccnc(N)n4)cc3[nH]2)c1 returned ULK1 primary 68 and ASK1 inh inactive.
For Cc1ncn(-c2ccc(Nc3nccc(-c4ccc(N5CCCC(CO)C5)c(C#N)c4)n3)cc2)n1 (stereo not given) the results were ULK1 primary 65 and ASK1 inh inactive.
Screening Cn1c(Nc2nc(NCCCN3CCCC3=O)c3ncn(C4CCCCC4)c3n2)nc2ccccc21 returned ULK1 primary inactive and ASK1 inh inactive.
Screening O=C(Nc1ccc(N2CCOCC2)cc1)c1csc(Nc2ccc(N3CCOCC3)cc2)n1 returned ULK1 primary inactive and ASK1 inh inactive.
`O=C(OCCO)c1ccccc1O` gave ULK1 primary inactive.
CCNc1ncc(C(=O)NCc2nc3ccccc3[nH]2)s1 was read as ULK1 primary inactive and ASK1 inh inactive.
`O.O.O.O.O.O.O.O=S(=O)([O-])[O-].[Al][O][Al].[Al][O][Al].[Mg+2].[Mg+2].[OH-].[OH-]` gave ULK1 primary inactive.
`COc1ccc(CC(=O)Nc2ncc3ccc(-c4cn[nH]c4)cc3c2Cl)cc1` gave ULK1 primary 83 and ASK1 inh inactive.
O=C(NCCN1CCCCC1)c1cccc(CN(C(=O)c2nc3ccc(-c4cn[nH]c4)cc3s2)C2CC2)c1 was read as ULK1 primary inactive and ASK1 inh inactive.
CNC(=O)c1ccccc1Nc1cc(Nc2ccc(C(=O)N(C)C)cc2OC)ncc1C(F)(F)F was read as ULK1 primary 88 and ASK1 inh inactive.
For COc1ccc(CCNc2nc(Nc3ccc(C(F)(F)F)cc3)nc3c2ncn3-c2ccsc2)cc1 the results were ULK1 primary inactive and ASK1 inh inactive.
CC(C)NC(=O)c1cccc(NC(=O)Nc2ccc(-c3ncnc4[nH]cc(Cl)c34)cc2)c1 was read as ULK1 primary 70 and ASK1 inh inactive.
`O=C(Nc1ccc2nc(-c3ccco3)c(-c3ccco3)nc2c1)N1CCCC1` gave ULK1 primary 67.
For Cc1cnc(Nc2ccc(N3CCOCC3)cc2)nc1N the results were ULK1 primary inactive and ASK1 inh inactive.
Cc1cnnn1-c1ccc(Nc2nccc(-c3ccc(NS(C)(=O)=O)cc3)n2)cc1 was read as ULK1 primary 49 and ASK1 inh inactive.
Screening COc1cc(OC)nc(Oc2cccnc2C(=O)N[C@@H](CC(C)C)C(N)=O)n1 returned ULK1 primary inactive.
COc1cccc(CNS(=O)(=O)c2ccc(-c3ccnc4[nH]ccc34)cc2)c1 was read as ULK1 primary inactive and ASK1 inh inactive.
`COc1cccc(CNC(=O)c2cn3cc(-c4ccnc(Nc5ccnc(N)n5)n4)ccc3n2)c1` gave ULK1 primary inactive and ASK1 inh inactive.
`CCCNc1nc(Nc2cnccn2)nc2c1ncn2C1CCCCC1` gave ULK1 primary inactive and ASK1 inh inactive.
Screening CC(=O)Nc1ccc(NC(=O)Cc2cn(-c3ccc(Cl)nn3)c3ccccc23)cc1 returned ULK1 primary inactive and ASK1 inh inactive.
For NC(=O)c1ccccc1Nc1cc(NC(=O)Cc2ccc(CN3CCOCC3)cc2)ncc1Cl the results were ULK1 primary inactive and ASK1 inh inactive.
O=C(NCc1ccncc1)c1ccc2cncc(-c3ccccc3)c2n1 was read as ULK1 primary inactive.
`COc1ccc(CCNc2nc(Nc3ccccc3)nc3c2ncn3C2CCCCC2)cc1` gave ULK1 primary inactive and ASK1 inh inactive.
Screening CCCCCCCCCCCCCCCC[N+](C)(C)CC returned ULK1 primary inactive.
CCN(CC)C(=O)C1CCCN(c2cccc(C(=O)Nc3ccc(N4CCOCC4)cc3)n2)C1 (stereo not given) was read as ULK1 primary 52 and ASK1 inh inactive.
Screening Cn1ncc(-c2ccnc(Nc3ccc(N4CCOCC4)cc3)c2)c1Nc1ccccc1 returned ULK1 primary inactive and ASK1 inh inactive.
For COc1ccc(-c2nc(NCc3nc4ccccc4[nH]3)nc(OC)n2)cn1 the results were ULK1 primary inactive and ASK1 inh inactive.
Screening COc1cccc(CN(CCCN(C)C)C(=O)Nc2ccc(-c3cn[nH]c3)cc2OC)c1 returned ULK1 primary inactive and ASK1 inh inactive.
`COc1cccc(CNS(=O)(=O)c2ccc(-c3ncnc4[nH]cc(C)c34)cc2)c1` gave ULK1 primary 59 and ASK1 inh inactive.
Screening N#Cc1cc(-c2ccnc(Nc3ccc(-n4cnc(C(F)(F)F)n4)cc3)n2)ccc1N1CCC(O)CC1 returned ULK1 primary inactive and ASK1 inh inactive.
`Cc1cnc(Nc2ccc3ncccc3c2)nc1NCCc1ccc(O)cc1` gave ULK1 primary 51 and ASK1 inh inactive.
c1ccc(CN2CCC(Nc3ccnc(Nc4ccncn4)n3)CC2)cc1 was read as ULK1 primary inactive and ASK1 inh inactive.
Fc1cc(-c2ccnc(Nc3ccc(-n4ccnn4)cc3)n2)cc(N2CCOCC2)c1 was read as ULK1 primary inactive and ASK1 inh inactive.
`COc1ccc(CCNc2cc(N3CCN(Cc4ccc5c(c4)OCO5)CC3)ncn2)cc1` gave ULK1 primary inactive and ASK1 inh inactive.
Screening COC(=O)Cc1cccc(Nc2nccc(-c3ccc(S(C)(=O)=O)cc3)n2)c1 returned ULK1 primary inactive and ASK1 inh inactive.
Screening CC(=O)c1cccc(-c2ccc(C(=O)NCCc3ccc(O)cc3)s2)c1 returned ULK1 primary inactive and ASK1 inh inactive.
Screening c1ccc(Nc2nc(NCc3cccnc3)nc3c2ncn3-c2ccsc2)cc1 returned ULK1 primary inactive and ASK1 inh inactive.
FC(F)(F)c1cnc(Nc2ccccn2)cc1Nc1ccccn1 was read as ULK1 primary 50 and ASK1 inh inactive.
For COc1ccc(CCNc2nc(Nc3ccc(C(F)(F)F)cc3)nc3c2ncn3Cc2ccc(C(F)(F)F)cc2)cc1 the results were ULK1 primary inactive and ASK1 inh inactive.
Screening NC(=O)c1ccccc1Nc1ccnc(Nc2ccc(N3CCNCC3)cc2)c1 returned ULK1 primary 48 and ASK1 inh inactive.
CC(C)n1cnc2c(Nc3ccccc3)nc(Cl)nc21 was read as ULK1 primary inactive and ASK1 inh inactive.
Screening COc1ccc(CCNc2nc(Nc3ccc4ncccc4c3)ncc2C)cc1 returned ULK1 primary inactive and ASK1 inh inactive.
`O=c1[nH]c(C2CC2)nc2cc(-c3cnn(-c4cccc(CN5CCOCC5)c4)c3)ccc12` gave ULK1 primary inactive and ASK1 inh inactive.
Fc1ccccc1-c1cc(N2CCCCC2)nc(-c2ccncc2)n1 was read as ULK1 primary inactive.
`O=C(Nc1nc2c(s1)CN(Cc1ccccc1)CC2)C1CCCCC1` gave ULK1 primary inactive.
`CC(C)n1c(Nc2ccc(N3CCOCC3)cc2)nc2c(NCc3ccccc3)ncnc21` gave ULK1 primary inactive and ASK1 inh inactive.
Screening NC(=O)c1ccccc1Nc1cc(NC(=O)Cc2ccc(CN3CCOCC3)cc2)ncc1C(F)(F)F returned ULK1 primary 63 and ASK1 inh inactive.
For Cc1cnc(Nc2ccc(N3CCOCC3)cc2)nc1Nc1ccccc1C(N)=O the results were ULK1 primary 95 and ASK1 inh inactive.
Screening CC(C)n1cnc2c(Nc3ccccc3)nc(Nc3ccncn3)nc21 returned ULK1 primary 50 and ASK1 inh inactive.
COc1ccc(CC(=O)Nc2cc(Nc3ccccc3-c3ncccn3)c(C(F)(F)F)cn2)cc1 was read as ULK1 primary inactive and ASK1 inh inactive.
Screening O=C(Nc1ccc(N2CCOCC2)cc1)c1cccc(Nc2ccc(-n3ccnc3)cc2)n1 returned ULK1 primary 50 and ASK1 inh inactive.

Screens from PubChem.
